High-throughput results as filed in PubChem.
aSyn UTR inh = MLPCN primary screen, SNCA 5' untranslated region. inhibition, % (tested at 7.5 µM). actives 0.82% (n = 300,000). AID 1813, 2009. alpha-synuclein 5'UTR reporter, inhibitor activity; in the data active = inhibition above about 60%; inconclusive = no clear call, values can overlap the other calls;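 also: H4 neuroglioblastoma cells stably carrying SNCA 5'UTR luciferase fusion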
SKKanGAS inh = S. pyogenes SKKanGAS growth inhibitors in kanamycin, primary screen, streptokinase expression inhibitor project, SKKanGAS strain, BacTiter-Glo luminescence; 6 h; inhibition, % at 7.5 µM; actives 1.3% (n = 300,000); AID 1662, 2009;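 active = mean replicate score, as percent of positive control median, at least 50; inconclusive = mean below 50 but one replicate at or above 50; inactive = mean and every replicate below 50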;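 also: strain carries kanamycin resistance gene driven by streptokinase promoter and grows in 40 µg/ml kanamycin; loss of luminescence reflects streptokinase promoter inhibition or plain growth inhibition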
KLF5 inh = KLF5 expression inhibitors, primary screen, DLD-1 cells, luminescence. DLD-1 KLF5 promoter-luciferase reporter. inhibition, % at 5 µM. actives 0.23% (n = 290,000);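 active = inhibition above a per-plate limit of that plate's mean compound inhibition plus 3 SD, cut at about 60% in these data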;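 also: higher means less KLF5 promoter-driven luciferase light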
IEC-6 cytotox = cytotoxicity in IEC-6 intestinal epithelial cells, primary screen, cytotoxicity control for KLF5 inhibitor project, cell-based, luminescence; AID 1825, 2009; inhibition, % at 5 µM; IEC-6 cytotoxicity, luminescence viability; actives 0.78% (n = 290,000); in the data active = inhibition above about 22%
CSC inhib = cancer stem cell viability inhibitors, primary screen, luminescence | cancer stem cell-like cells viability | inhibition, % at 7.5 µM | actives 1.1% (n = 300,000); in the data active = inhibition above about 75%; inconclusive = no clear call, values can overlap the other calls; tested in HMLE shEcad cells
Numbers stand for hits; – = inactive; ? = inconclusive; · = no result given. Only some compounds are listed: those with a hit (about 3% of all), similar ones and a draw of the others.

SMILES	aSyn UTR inh	SKKanGAS inh	KLF5 inh	IEC-6 cytotox	CSC inhib
Cc1nc2ccccn2c1-c1csc(NCc2ccco2)n1	–	–	–	–	–
CC(=O)c1c(C)[nH]c(C(=O)Nc2nc(C)cs2)c1C	85.9	–	–	–	–
COc1ccc2c(c1)[nH]c1c(=O)n(CCN(C)C)cnc12	–	–	–	–	–
Cc1c(Cl)cccc1NC(=O)N1CCN(C(=O)c2ccco2)CC1	–	–	–	–	–
CCc1nn2c(=O)cc(COC(=O)c3cc(Cl)c(OC)c(OC)c3)nc2s1	·	·	·	·	–
COc1cc(-c2onc3ccc(Br)cc23)cc(OC)c1OC	66	–	–	–	–
COc1ccc(CS(=O)(=O)c2nc(C)cc(C)c2S(C)(=O)=O)cc1	–	–	–	–	–
O=C(Cc1cccc2ccccc12)N/N=C/c1ccc(O)c([N+](=O)[O-])c1	–	–	–	–	–
O=C1CSC(c2cccc(F)c2)N1c1ccccc1 (centres undefined)	–	–	–	–	–
O=C(Nc1ccc(Cl)c(Cl)c1)C1CC(=O)N(c2ccc(Br)cc2)C1 (centres undefined)	–	54	–	–	–
COc1ccc(CN(C(=O)/C=C/C(=O)c2ccc(OC)cc2O)C(C(=O)NC2CCCCC2)c2ccncc2)cc1 (centres undefined)	–	–	–	–	–
C/C(=N/NC(=O)CNC(=O)C(c1ccccc1)c1ccccc1)c1ccco1	–	55	–	–	–
CC(C)c1cc(-c2cc(-c3ccccc3)on2)nc(NC2CCCC2)n1	–	–	·	·	85
COc1ccc(-c2onc3ccc(Br)cc23)cc1	–	–	–	–	–
Cc1cccc2sc(N(CCCN(C)C)C(=O)CCc3ccccc3)nc12	62	–	–	–	–
CNC(=S)NCCc1cc2c(OC)ccc(OC)c2[nH]c1=O	–	–	–	–	–
CCOc1ccccc1N(C(=O)Nc1cccc(Cl)c1)C1=NC(C)CS1 (centres undefined)	–	–	–	–	–
COc1cccc(C(=O)Nc2nnc(-c3ccc(F)cc3)o2)c1	–	91.2	·	·	–
CC1CCCC(NC(=O)Cn2cc(Br)ccc2=O)C1C (centres undefined)	·	·	·	·	–
Cc1cc(/C=C2\SC(=S)N(C)C2=O)c(C)n1-c1ccccc1O	–	88	·	·	98
Cc1cc(N)c2cc(NC(=O)/C=C/c3ccccc3Cl)ccc2n1	107	–	–	–	141
c1ccc(-c2csc3ncnc(N4CCOCC4)c23)cc1	–	–	–	–	·
COc1ccc(C(=O)COC(=O)c2sccc2C)cc1OC	·	·	·	·	–
CCCCCCSc1cc(-c2nc3ccc(C)cn3c2NCCCC)ccc1OC	·	·	·	·	97
N=c1n(Cc2ccccc2)c2ccccc2n1CC(O)COc1ccc(Cl)cc1Cl (centres undefined)	90	·	–	–	·
SMILES	aSyn UTR inh	SKKanGAS inh	KLF5 inh	IEC-6 cytotox	CSC inhib
O=C(COc1ccc(/C=N/NC(=O)c2cc3ccccc3o2)cc1Cl)Nc1ccccc1	101	–	–	–	116
COc1ccc(-c2cc([C@H]3[C@@H]4C=CCC[C@@]4(C)C(=O)N3Cc3ccccc3)ccc2F)cc1	–	–	·	·	122.0
CN(C)c1ccc(/C=C(\Cl)c2nc3ccccc3s2)cc1	·	·	–	–	92
O=C(Nc1cccc(Cl)c1)c1nc[nH]c1C(=O)NCCCNC(=O)c1[nH]cnc1C(=O)Nc1cccc(Cl)c1	·	·	·	·	100.6
CCOc1cc([N+](=O)[O-])cc(/C=N/NC(=O)c2c(-c3ccccc3)noc2C)c1O	–	91.8	–	–	–
COc1cc([N+](=O)[O-])cc(/C=N/NC(=O)c2ccc(C)nc2)c1O	–	82.1	–	–	–
CCCCCC/C(=N/O)c1ccccn1	–	94.1	–	–	–
CC1=NN(c2ccccc2)C(=O)/C1=C/c1ccc(Cl)cc1	–	–	–	–	–
Cc1cc(C)n2nc(SCCCC(=O)c3ccc(F)cc3)nc2n1	–	–	–	–	–
COc1cc(C(=O)NCCOc2ccccc2)cc(OC)c1OC	–	–	–	–	–
O=C(N/N=C/c1sc2ccccc2c1O)c1cccc2ccccc12	92	91	–	–	97
CC(C)(C)OC(=O)NCc1ccc(NC(=O)c2nc[nH]c2C(=O)NCCCCNC(=O)c2[nH]cnc2C(=O)Nc2ccc(CNC(=O)OC(C)(C)C)cc2)cc1	·	·	·	·	120.1
Cc1ccc(S(=O)(=O)N2CCNC(=O)CC2)cc1	·	·	–	–	–
